Values joined by “and” are separate entries in the source; they are usually repeats but may differ in a detail not shown here. Identical values can stand only once. About 83,000 compounds went through this panel and 20% of them were active in at least one assay; those are over-represented in the sample as a whole.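 Growth was measured after 48 h exposure to one concentration of compound in 96-well plates. Values under 10 count as active.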 A number with no mark means an inactive call. Active and inactive are the calls of the source.

This test relates to HL-60(TB) leukemia. Kind of test: NCI-60 one-dose screen, 48 h (100 = growth as untreated, 0 = no growth, -100 = all killed). Particulars: 10 µM unless noted.
Regarding `ClC(Cn1ncc2c(Nc3cccc(Br)c3)nc(SCCN3CCOCC3)nc21)c1ccc(Br)cc1` (stereo not given), the growth was -31.9% (active).

`C=C1CC[C@@H]2[C@]3(C)COC(c4ccccc4)O[C@@H]3CC[C@@]2(C)[C@@H]1C/C=C1/C(=O)OCC1OC(C)=O` (stereo not given in full): the growth is -52.4% (active).

Regarding `C=CC(=O)Nc1ccc(C)c(Oc2ccc(Cl)cc2)c1`, the growth was 54%.

For `CC(=O)Nc1ccc(-n2cnc3cc(-c4ccc(O)cc4)ccc32)cc1F`, the growth was -10.2% (active).

On to `CCCCCCCCc1cccc(CC(=O)Nc2ccc(C)cc2C(=O)O)c1`, for which the growth is 33.5% [25 µM].

For the compound `COc1ccc(NC(=O)NN2C(=O)c3ccccc3N(C)C2c2ccc(OC)cc2)cc1` (stereo not given), the growth was 101%.

For `Cc1ccc2nc(-c3ccc(-c4nnc(SCC(=O)Nc5ccc(Cl)cc5)o4)cc3)[nH]c2c1`, the growth was 53.8%.

For the compound `CCCCCCCCc1ccc(C(=O)Nc2cccc(P(=O)(O)O)c2)cc1`, the growth was 101%.

On to `Cc1ccc(C(=O)Nc2cc(-c3ccncc3)cc(C(F)(F)F)c2)cc1C#Cc1cnc2cccnn12`, for which the growth was 16.8%.

Regarding `C=C1CC[C@@H]2[C@]3(C)COC(c4cn[nH]c4-c4cccc(Br)c4)O[C@@H]3CC[C@@]2(C)[C@@H]1C/C=C1/C(=O)OCC1O` (stereo not given in full), the growth was -16.3% (active).

Consider `COc1cc(C2CC(c3ccccc3)=Nc3c(N)nc(N)nc3N2)ccc1Oc1nc(Nc2ccc(F)cc2)nc(N(C)C)n1` (stereo not given), for which the growth was 26.1%.

On to `O=C1NC(=NC23CC4CC(CC(C4)C2)C3)N/C1=C\c1ccc2ncccc2n1`, for which the growth was -19.1% (active).

Consider `CCOc1ccc(/C=N/NC(=O)Cn2nc(Cc3ccc(OC)cc3)c3onc(C)c3c2=O)cc1`, for which the growth is 57.5%.

For `CC(=O)Nc1cccc(-n2c(COc3ccc(Br)cc3)nc3ccccc32)c1`, the growth was 113% and 103%.

In the case of `COc1cc(-c2ccc(/C=N/NC(=O)c3[nH]c4ccc(Br)cc4c3-c3ccccc3)o2)cc(OC)c1OC`, the growth is 99.3%.

As to `COc1cccc(-c2nc(Nc3ccc(S(N)(=O)=O)cc3)c3ccccc3n2)c1`, the growth was 35%.

Turning to `Cc1ccc(C(SCCNCc2cc(N(C)C)ccn2)(c2ccccc2)c2ccccc2)cc1`, the growth is -40.9% (active).

For `COc1ccccc1NC(=O)N/N=C/c1c[nH]c2ccccc12`, the growth was 5.87% (active).

For `CC[C@]12C=CCN3CC[C@@]4(c5ccc(OC)cc5N(C)[C@H]4[C@@](O)(C(=O)OC)[C@@H]1OC(=O)CCC[P+](c1ccc(OC)cc1)(c1ccc(OC)cc1)c1ccc(OC)cc1)[C@@H]32`, the growth was -39.7% (active).

As for `CS(=O)(=O)Nc1ccc(-c2ccc3c(c2)ncn3-c2ccc(NC(=O)Nc3ccc(Cl)c(C(F)(F)F)c3)cc2)cc1`, the growth is -42.4% (active).

As for `Cc1ccc(C(=O)Nc2ccc(-n3c(C)nc4c(cnn4-c4ccccc4)c3=O)cc2)cc1`, the growth is 51.4%.

For the compound `N#Cc1cc(-c2ccc3ncnc(N4CCc5cc(F)c(Cl)cc54)c3c2)cnc1N`, the growth is 36.1%.

With `C[C@H]1[C@@H](CC(=O)N[C@@H](Cc2coc3ccccc23)B(O)O)O[C@@H]2OC3(C)CC[C@H]4[C@H](C)CC[C@@H]1[C@@]24O3`, the growth is 11.2%.

With `Cn1nc(C(F)(F)F)cc1-c1cc(Cl)c(COc2ccc(Cl)cc2)c(-c2ccc(Cl)c(C(F)(F)F)c2)c1O`, the growth was -22.5% (active).

Regarding `COc1ccc(N=Nc2c(N)nn3c(-c4cc5ccccc5oc4=O)ccnc23)cc1`, the growth was 73.9%.

With `O=C(NNC(=S)NC(=O)c1ccccc1)c1ccc(OCc2nc3ccc(Cl)cc3[nH]2)cc1`, the growth was 1.3% (active).

`COc1ccc(C2OC[C@@]3(C)C4CC[C@]5(C)C(CC=C6C7CC(C)(C)CC[C@]7(C(=O)O)CC[C@]65C)[C@@]4(C)C[C@@H](O)[C@@H]3O2)cc1` (stereo not given in full): the growth was 46.9%.

In the case of `N#C/C(=C\c1ccc(N(c2ccccc2)c2ccccc2)cc1)C(N)=O`, the growth was 68.7%.

For the compound `CC1=C(C(=O)c2ccccc2)C(c2cccc(Cl)c2Cl)n2c(nc3ccccc32)N1` (stereo not given), the growth is 36.1%.

`C=C1CC[C@@H]2[C@]3(C)COC(c4cn[nH]c4-c4ccccc4)O[C@@H]3CC[C@@]2(C)[C@@H]1C/C=C1/C(=O)OCC1O` (stereo not given in full): the growth is 8.64% (active).

On to `COc1ccc(-c2cc(C)nc3[nH]c(=O)sc23)cc1`, for which the growth was 75.6%.

Take `Cc1cc2nc3c([nH]c2cc1C)c1ccc(=O)cc1n3CCN(C)C`: the growth is 16.8%.

`COc1ccccc1C(=O)NN1C(=O)/C(=C/C2=Cc3ccccc3OC2)SC1=S`: the growth is 97.2%.

With `CC(C)CCNC(=O)N/C(N)=N/c1nc2ccccc2s1`, the growth is 55.6%.

Take `CC(=O)/C=C/c1cccc2c1C(=O)NC(C)(c1cc3cc(Br)ccc3oc1=O)N2` (stereo not given): the growth was -29.3% (active).

As for `Cc1ccc2nc(COc3ccc(C(=O)NNC(=S)NCCc4ccccc4)cc3)[nH]c2c1`, the growth is 99.7%.

Take `CN(C(=O)CN1C(=O)/C(=C/c2ccco2)SC1=S)C1CCS(=O)(=O)C1` (stereo not given): the growth was 81.6%.

As to `CC12CC[C@@H]3[C@]4(C)COC(c5cn[nH]c5-c5cccc(Br)c5)O[C@@H]4CC[C@@]3(C)[C@@H]1CC(C1=CCOC1=O)O2` (stereo not given in full), the growth was 13%.

In the case of `CC(=O)Nc1ccc(-c2nc3cc(-c4ccc(O)cc4)ccc3n2C)cc1`, the growth was 26%.

Turning to `Nc1cc(-c2cccc(C(=O)NCc3ccc4c(c3)OCO4)c2)ccn1`, the growth is 98.1%.

For the origin of these results see PubChem BioAssay (NCI).
